Experimental findings from ChEMBL document CHEMBL4888484, “Replenishing the malaria drug discovery pipeline: Screening and hit evaluation of the MMV Hit Generation Library 1 (HGL1) against asexual blood stage Plasmodium falciparum ,using a nano luciferase reporter read-out” (2022) are described below.

Screen size: about 4,800 compounds; about 410 (8.5%) showed an effect of 50% or more. Shown is part of a subset that was picked to be rich in strong results.

The assay has as its system Plasmodium falciparum. Put plainly: Confirmatory screen in NF54 pLDH assay, in single point, at 2uM, 72h. The format is functional, Erythrocyte. As to conditions: timepoint 72 hour.
For the molecule `O=C(NCc1ccncc1)c1ccco1`, the “% Inhibition” value was -2%.

In the case of `COc1cc(NC(=O)Cn2c(=O)n(C)c(=O)c3c2c(-c2ccccc2)cn3C)cc(OC)c1OC`, the “% Inhibition” value turned out to be -8%.

On to `CCCOc1ccc(CNC(=O)CCn2ccn3nc(-c4ccc(C)c(C)c4)cc3c2=O)cc1`, for which the “% Inhibition” value was 5%.

Regarding `CNC(=O)C(=O)Nc1ccccc1C(F)(F)F`, the “% Inhibition” value is listed as 9%.

`CCOc1nc(C)nc2cc(-c3ccccc3)n(Cc3ccccc3)c12`: the “% Inhibition” value is given as 13%.

As for `c1ncc(N2CCN3CCC[C@H]3C2)nc1OCC1CCCC1`, the “% Inhibition” value was determined as -16%.

On to `c1ccc(Nc2nc(-c3ccccc3)cc(-c3ccccc3)n2)cc1`, for which the “% Inhibition” value came out at 5%.

Turning to `C[C@@H](CN)N(C)c1ccnc2cc(Br)cnc12`, the “% Inhibition” value came out at 96%.

Turning to `Cc1cc(C)c(NC(=O)OCc2cccc3cccnc23)c(C)c1`, the “% Inhibition” value turned out to be 80%.

On to `N=C(N)NCc1ccc(COCc2ccccc2)cc1`, for which the “% Inhibition” value is recorded as 17%.

In the case of `N#CC(c1ccc(Cl)cc1)N1N=C(c2ccccc2)CC1c1ccccc1` (stereo not given), the “% Inhibition” value is 10%.

As to `CC[N+](C)(CC)CCOc1cc(C)c2ccccc2n1`, the “% Inhibition” value was found to be 40%.

Turning to `CN(Cc1ccc(F)cn1)c1ccn(C)n1`, the “% Inhibition” value is 8%.

With `Cc1ccc(NC(=O)c2c(C)nc3sc(C(=O)NCc4ccccc4)c(N)c3c2-c2cccs2)c(C)c1`, the “% Inhibition” value is 11%.

With `Cc1nc(-c2ccc(N3CCC(NCCCn4ccnc4)CC3)cc2)cs1`, the “% Inhibition” value is reported as 23%.

As to `N=C1CCCN1c1c(Cl)cccc1Cl`, the “% Inhibition” value was 5%.

Consider `Cc1ccc(NC(=O)CN2N=C(C(=O)Nc3ccccc3)CCC2=O)cc1`, for which the “% Inhibition” value was -10%.

On to `CC(C)(C)n1ncc2c1NC(=O)C[C@@H]2c1c(F)cccc1Cl`, for which the “% Inhibition” value is listed as -19%.

Consider `CCCc1ccc(OCCNC(=O)C2CCCC2)cc1`, for which the “% Inhibition” value is 3%.

For `CN(C)c1ccc(NN=C2N=NN=N2)cc1`, the “% Inhibition” value is on record as 3%.

Turning to `O=C(N[C@@H](N1CCOCC1)C(Cl)(Cl)Cl)c1ccccc1Cl`, the “% Inhibition” value is on record as 8%.

Take `CCn1nc(-n2cnnc2)c(NS(=O)(=O)c2cccc(Cl)c2)c1C`: the “% Inhibition” value came to 3%.

Take `c1ccc(CNc2ncnc3c2cnn3-c2ccccn2)cc1`: the “% Inhibition” value stood at 7%.

`Cc1cc(C)nc(-n2nc(-c3ccc(Cl)cc3)c3c2NC(=O)C[C@@H]3c2ccc3c(c2)OCO3)n1`: the “% Inhibition” value is 2%.

Consider `Cc1nn(-c2ccccn2)c(O)c1C(c1ccccc1)c1c(C)nn(-c2ccccn2)c1O`, for which the “% Inhibition” value is recorded as 86%.

Turning to `CCNS(=O)(=O)c1cc(C)ccc1C`, the “% Inhibition” value amounted to 8%.

As to `CCOC(=O)C1CCC(CN(Cc2ccc(OC)cc2)S(=O)(=O)c2cc(C(=O)Nc3ccc(OCC)cc3)ccc2F)CC1` (stereo not given), the “% Inhibition” value was 6%.

As for `CCn1nccc1C(=O)NC1CCN(c2nnc3ccc(Cl)cn23)CC1`, the “% Inhibition” value is 10%.

Regarding `CCC(=O)OC1(C#CCOc2ccc(OC)cc2)CCN(C)CC1`, the “% Inhibition” value was 9%.

With `COc1cc(Br)cc(C#N)c1O`, the “% Inhibition” value is 9%.

As to `Cc1c(C(=O)Nc2cccc(S(=O)(=O)NC3CC3)c2)cnn1C`, the “% Inhibition” value is reported as 12%.

Turning to `CC1=CC(=[N+](CCO)CCO)C=C/C1=C(\c1ccc(N(CCO)CCO)cc1C)c1ccccc1Cl`, the “% Inhibition” value was 87%.

Consider `COc1ccc(CC(=N)Nc2cc3cc(OC)c(OC)cc3c(Cc3ccc(OC)c(OC)c3)n2)cc1OC`, for which the “% Inhibition” value is reported as 89%.

Turning to `CCN(C(C)=O)c1nc(CN2C(=O)N[C@](C)(c3ccc(F)cc3Br)C2=O)cs1`, the “% Inhibition” value amounted to 9%.

Turning to `Cc1cccc(C)c1OCC(=O)Nc1ccc(-c2nc3cc4ccccc4cc3[nH]2)cc1`, the “% Inhibition” value is listed as 18%.

As for `COc1ccc(CC(=O)NCCOCCO)cc1`, the “% Inhibition” value amounted to 8%.

Regarding `Cc1ccc(/C=C(\C(=O)NC[C@H]2CCCO2)n2ccccc2=O)cc1`, the “% Inhibition” value is reported as 12%.

Regarding `N#CCc1ncc(CCN2C(=O)c3ccccc3C2=O)s1`, the “% Inhibition” value was 7%.

For the molecule `CS(=O)(=O)N1CC[C@H](CC(=O)N2CCN(c3ccc(F)cc3)CC2)C1`, the “% Inhibition” value is reported as -21%.

On to `CCc1nc2c(C(=O)N3CCOc4c(C)cc(C)cc43)ccnc2[nH]1`, for which the “% Inhibition” value was determined as 60%.

As for `CCc1cc(C(=O)N2CCCCCC2)c2c(C3CC3)nn(-c3ccc(F)cc3)c2n1`, the “% Inhibition” value came out at 5%.

Take `CCCN(CCC)CCN1C(=O)[C@@H]2C(C(=O)Nc3cc(Cl)cc(Cl)c3)[C@@H]3C=C[C@]2(O3)C1C(=O)NC1CCCCC1` (stereo not given in full): the “% Inhibition” value came out at 50%.

Take `COc1ccc2cc3n(c2c1)C[C@](C(=O)NC1CCCCCC1)(c1ccccc1)N(Cc1ccc(OC(C)C)cc1)C3=O`: the “% Inhibition” value is reported as -23%.

In the case of `CN1c2ccccc2C(=O)N[C@@H]1c1ccccc1OCc1ccccc1`, the “% Inhibition” value is reported as -4%.

Consider `Cc1ncsc1COC(=O)c1ccnc(N(C)C)c1`, for which the “% Inhibition” value is reported as 10%.

In the case of `C[C@H](C(=O)Nc1ccc(F)cc1Cn1ccsc1=O)C1CC1`, the “% Inhibition” value was -14%.

As to `O=C(Nc1cc(N2CCCS2(=O)=O)ccc1O)c1cccc(Oc2cccc(C(F)(F)F)c2)c1`, the “% Inhibition” value is 97%.

Consider `COc1ccccc1Cc1nnc2n1CCCC2`, for which the “% Inhibition” value is on record as 8%.

`CC(NCC(O)Cn1c(-c2ccccc2)c(-c2ccccc2)c2ccc3ccccc3c21)c1ccccc1` (stereo not given): the “% Inhibition” value turned out to be 86%.

`Cc1ccc(NS(=O)(=O)c2ccc(NC(=O)CN(c3cc(Cl)ccc3C)S(C)(=O)=O)cc2)cc1C`: the “% Inhibition” value is recorded as -13%.

The term % Inhibition denotes the drop in the measured response relative to a control, in per cent.
